According to PubChem BioAssay (NCATS):
Records with an inconclusive call do not appear. Calls of active or inactive are those of the source. The call rests on the fitted dose curve; in most records, active means well fitted curve in the direction sought with a large enough effect; inconclusive means small, poorly fitted or top-dose-only effect, or another doubt; inactive means no such curve, though single readings can be large; an effect the other way counts as inactive or inconclusive.

Key:
[1] = qHTS of pediatric cancer cell lines to identify multiple opportunities for drug repurposing: Primary screen for SK-N-MC cells (AID 1347093);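 further: series mostly up to about 46 µM; plate controls were DMSO neutral control for no effect and bortezomib for full effect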
Outline: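 Metabolically active cells were quantified by ATP-dependent luminescence (CellTiter-Glo, 15 min at room temperature) following 48 h treatment. Cells had been plated at 500-1,000 per well and settled for 5 h beforehand.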

[2] = qHTS of pediatric cancer cell lines to identify multiple opportunities for drug repurposing: Primary screen for BT-37 cells (AID 1347094);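 further: series mostly up to about 57 µM; plate controls were DMSO for no effect and bortezomib for full effect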
Outline: (§1)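 Luminescence from CellTiter-Glo served as readout of metabolically active cells after 48 h compound exposure. Titrations: MIPE 11-point, from 0.78 nM; NPC 8-point, from 0.59 nM (final). Concentration-response curves came straight from the primary screen.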

[3] = qHTS of pediatric cancer cell lines to identify multiple opportunities for drug repurposing: Primary screen for NB-EBc1 cells (AID 1347095);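 further: plate controls were DMSO neutral control for no effect and bortezomib for full effect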
Outline: as §1

[4] = qHTS of pediatric cancer cell lines to identify multiple opportunities for drug repurposing: Primary screen for U-2 OS cells (AID 1347096);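 further: plate controls were DMSO wells for no effect and bortezomib positive control wells for full effect; nearly all actives have a fitted effect of over 50% in size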
Outline: (§2)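 Cells (500-1,000/well) rested 5 h, then received compounds for 48 h; metabolically active cells were measured by CellTiter-Glo luminescence. Final concentrations spanned up to 46 µM (MIPE, 11-point) or 0.59 nM-46 µM (NPC, 8-point) in primary screens, 11-point in follow-ups.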

[5] = qHTS of pediatric cancer cell lines to identify multiple opportunities for drug repurposing: Primary screen for Saos-2 cells (AID 1347097); further: on the % scale 0 is the no-effect control and ±100 the full control effect; nearly all actives have a fitted effect of over 40% in size
Outline: as §1

[6] = qHTS of pediatric cancer cell lines to identify multiple opportunities for drug repurposing: Primary screen for SK-N-SH cells (AID 1347098);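 further: DMSO served as neutral control and bortezomib at 2.3 µM as positive control; on the % scale 0 is the no-effect control and ±100 the full control effect; nearly all actives have a fitted effect of over 65% in size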
Outline: as §2

[7] = qHTS of pediatric cancer cell lines to identify multiple opportunities for drug repurposing: Primary screen for NB1643 cells (AID 1347099);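 further: plate controls were DMSO neutral control for no effect and bortezomib positive control for full effect; nearly all actives have a fitted effect of over 50% in size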
Outline: as §1

[8] = qHTS of pediatric cancer cell lines to identify multiple opportunities for drug repurposing: Primary screen for LAN-5 cells (AID 1347100);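 further: plate controls were DMSO neutral control for no effect and bortezomib positive control for full effect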
Outline: as §2

[9] = qHTS of pediatric cancer cell lines to identify multiple opportunities for drug repurposing: Primary screen for BT-12 cells (AID 1347101);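 further: plate controls were DMSO for no effect and bortezomib positive control for full effect; nearly all actives have a fitted effect of over 25% in size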
Outline: as §2

[10] = qHTS of pediatric cancer cell lines to identify multiple opportunities for drug repurposing: Primary screen for Rh18 cells (AID 1347102); further: on the % scale 0 is the no-effect control and ±100 the full control effect; nearly all actives have a fitted effect of over 65% in size
Outline: as §2

[11] = qHTS of pediatric cancer cell lines to identify multiple opportunities for drug repurposing: Primary screen for OHS-50 cells (AID 1347103);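 further: plate controls were DMSO neutral control for no effect and bortezomib positive control for full effect; nearly all actives have a fitted effect of over 40% in size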
Outline: as §2

[12] = qHTS of pediatric cancer cell lines to identify multiple opportunities for drug repurposing: Primary screen for RD cells (AID 1347104);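 further: plate controls were DMSO for no effect and bortezomib for full effect; nearly all actives have a fitted effect of over 55% in size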
Outline: as §1

[13] = qHTS of pediatric cancer cell lines to identify multiple opportunities for drug repurposing: Primary screen for MG 63 (6-TG R) cells (AID 1347105); further: on the % scale 0 is the no-effect control and ±100 the full control effect; nearly all actives have a fitted effect of over 50% in size
Outline: as §1

[14] = qHTS of pediatric cancer cell lines to identify multiple opportunities for drug repurposing: Primary screen for control Hh wild type fibroblast cells (AID 1347106);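 further: series mostly up to about 46 µM; on the % scale 0 is the no-effect control and ±100 the full control effect; a drop in luminescence marks cytotoxicity and a rise apparent proliferation; nearly all actives have a fitted effect of over 55% in size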
Outline: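 Cells (500-1,000/well) in growth media were settled 5 h at 37 degrees C, then given compounds for 48 h. Viability was read as CellTiter-Glo luminescence. Primary runs used MIPE at 11 points (0.78 nM-46 µM) and NPC at 8 points (0.59 nM-46 µM); follow-ups used 11 points.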

[15] = qHTS of pediatric cancer cell lines to identify multiple opportunities for drug repurposing: Primary screen for Rh41 cells (AID 1347108);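 further: series mostly up to about 46 µM; luminescence drop marks cytotoxic hits; nearly all actives have a fitted effect of over 70% in size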
Outline: as §1

[16] = qHTS of pediatric cancer cell lines to identify multiple opportunities for drug repurposing: Primary screen for Rh30 cells (AID 1347107); further: series mostly up to about 46 µM; on the % scale 0 is the no-effect control and ±100 the full control effect; nearly all actives have a fitted effect of over 75% in size
Outline: as §2

O=C(O)CCCCCCCC(=O)O
inactive: Potency [1] | Potency [2] | Potency [3] | Potency [4] | Potency [5] | Potency [6] | Potency [7] | Potency [8] | Potency [9] | Potency [10] | Potency [11] | Potency [12] | Potency [13] | outcome [14] | Potency [15]

C[N+](C)(C)CCOC(=O)CCC(=O)OCC[N+](C)(C)C
inactive: Potency [1] | Potency [2] | Potency [3] | Potency [4] | Potency [5] | Potency [6] | Potency [7] | Potency [8] | Potency [9] | Potency [10] | Potency [11] | Potency [12] | Potency [13] | outcome [14]

CCCCNc1ccc(C(=O)OCCN(C)C)cc1
inactive: Potency [1] | Potency [2] | Potency [3] | Potency [4] | Potency [5] | Potency [6] | Potency [7] | Potency [8] | Potency [9] | Potency [10] | Potency [12] | Potency [13] | outcome [14] | Potency [16]

CCCN1C[C@H](CSC)C[C@@H]2c3cccc4[nH]cc(c34)C[C@H]21
inactive: Potency [1] | Potency [2] | Potency [3] | Potency [4] | Potency [5] | Potency [6] | Potency [7] | Potency [8] | Potency [9] | Potency [10] | Potency [12] | Potency [13] | outcome [14]

CCN1CCc2nc(N)oc2CC1
inactive: Potency [1] | Potency [2] | Potency [3] | Potency [4] | Potency [5] | Potency [6] | Potency [7] | Potency [8] | Potency [9] | Potency [10] | Potency [11] | Potency [12] | Potency [13] | Potency [16] | Potency [15]

COc1ccc(CN(CCN(C)C)c2ccccn2)cc1
inactive: Potency [1] | Potency [2] | Potency [3] | Potency [4] | Potency [5] | Potency [6] | Potency [7] | Potency [8] | Potency [9] | Potency [10] | Potency [11] | Potency [12] | Potency [13] | outcome [14] | Potency [15]

CCO/C([O-])=N/c1c[n+](N2CCOCC2)no1
inactive: Potency [1] | Potency [2] | Potency [3] | Potency [4] | Potency [5] | Potency [6] | Potency [7] | Potency [8] | Potency [9] | Potency [10] | Potency [11] | Potency [12] | Potency [13] | outcome [14] | Potency [16]

CC1=NS(=O)(=O)c2cc(Cl)ccc2N1
inactive: Potency [1] | Potency [2] | Potency [3] | Potency [4] | Potency [5] | Potency [6] | Potency [7] | Potency [8] | Potency [9] | Potency [10] | Potency [12] | Potency [13] | Potency [16]

O=C(O)CP(=O)(O)O
inactive: Potency [1] | Potency [2] | Potency [3] | Potency [4] | Potency [5] | Potency [7] | Potency [8] | Potency [9] | Potency [10] | Potency [11] | Potency [12] | Potency [13] | outcome [14] | Potency [16]

CC(N=C(NC#N)Nc1ccncc1)C(C)(C)C (stereo not given)
inactive: Potency [1] | Potency [2] | Potency [3] | Potency [4] | Potency [5] | Potency [7] | Potency [8] | Potency [9] | Potency [10] | Potency [12] | Potency [13] | outcome [14] | Potency [15]

c1cnc(N2CCN(Cc3ccc4c(c3)OCO4)CC2)nc1
inactive: Potency [1] | Potency [2] | Potency [3] | Potency [4] | Potency [5] | Potency [6] | Potency [7] | Potency [8] | Potency [9] | Potency [10] | Potency [12] | Potency [13] | outcome [14] | Potency [16] | Potency [15]

FC(F)(F)c1ccccc1-n1ccnc1
inactive: Potency [1] | Potency [2] | Potency [3] | Potency [4] | Potency [5] | Potency [7] | Potency [8] | Potency [9] | Potency [10] | Potency [12] | Potency [13] | Potency [16] | Potency [15]

Cc1ccc(/C(=C\CN2CCCC2)c2ccccn2)cc1
inactive: Potency [1] | Potency [2] | Potency [3] | Potency [4] | Potency [5] | Potency [6] | Potency [7] | Potency [8] | Potency [9] | Potency [10] | Potency [12] | Potency [13] | Potency [16] | Potency [15]

CCCNC(C)C(=O)Nc1ccccc1C (stereo not given)
inactive: Potency [1] | Potency [2] | Potency [3] | Potency [4] | Potency [5] | Potency [6] | Potency [7] | Potency [8] | Potency [10] | Potency [12] | Potency [13] | outcome [14] | Potency [16]

CCCCOCCOCCOCc1cc2c(cc1CCC)OCO2
inactive: Potency [1] | Potency [2] | Potency [3] | Potency [4] | Potency [5] | Potency [6] | Potency [7] | Potency [8] | Potency [9] | Potency [10] | Potency [12] | Potency [13] | outcome [14] | Potency [15]

NC(Cc1ccc(Cl)cc1)C(=O)O (stereo not given)
inactive: activity change, negative = cytotoxic [1] -1.75% [at 0.597 µM] | activity change, negative = cytotoxic [2] 9.97% [at 0.745 µM] | activity change, negative = cytotoxic [3] 23.4% [at 0.597 µM] | activity change, negative = cytotoxic [4] 18.1% [at 0.597 µM] | activity change, negative = cytotoxic [5] 1.27% [at 0.597 µM] | activity change, negative = cytotoxic [6] -6.57% [at 0.741 µM] | activity change, negative = cytotoxic [7] 9.7% [at 0.597 µM] | activity change, negative = cytotoxic [8] 0.0057% [at 0.597 µM] | activity change, negative = cytotoxic [9] 7.02% [at 0.745 µM] | activity change, negative = cytotoxic [10] 15.1% [at 0.597 µM] | activity change, negative = cytotoxic [11] 9.59% [at 0.73 µM] | activity change, negative = cytotoxic [12] 7.62% [at 0.597 µM] | activity change, negative = cytotoxic [13] 9.57% [at 0.597 µM] | activity change, negative = cytotoxic [14] 6.18% [at 0.597 µM] | activity change, negative = cytotoxic [16] 30.5% [at 0.597 µM]
